Bioassay records deposited in PubChem by The Scripps Research Institute Molecular Screening Center.
FBW7 act: human FBW7 E3 ligase activation, primary screen; Q969H0; AlphaScreen FBW7–phospho-cyclin E peptide binding, activator screen; normalized activity (activation), % at 26.1 µM; 650,000 tested, 0.13% active; in the data active = normalized activity above about 1.9%;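 also: purified mutant Fbw7 with reduced substrate affinity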
GPR151 activ: activators of human GPR151. Q8TDV0. PathHunter beta-arrestin GPR151 cells, luminescence. activation, % at 11.2 µM. 650,000 tested, 1% active. AID 1508602; in the data active = activation above about 4.9%
MITF inh: inhibitors of human MITF | inhibition, % at 2.6 µM | AID 1259374 | 650,000 tested, 0.91% active | AlphaScreen MITF homodimerization, bead proximity signal; in the data active = inhibition above about 50%
TEAD-YAP inh: TEAD-YAP interaction inhibition; HEK-TIYL cells, TEAD-Gal4/YAP UAS-luciferase luminescence; inhibition, % at 9.12 µM; 640,000 tested, 1.4% active; in the data active = inhibition above about 32%
Numbers stand for hits; 0 = inactive. An excerpt weighted towards active compounds, which were near 3.5% of everything screened.

SMILES	FBW7 act	GPR151 activ	MITF inh	TEAD-YAP inh
CCN1C(=O)/C(=C/c2ccc(Cl)cc2Cl)NC1=S	0	0	0	0
COc1ccc(C(=O)NC(c2ccccc2Cl)c2cc(Cl)c3cccnc3c2O)cc1 (stereo not given)	0	0	0	0
Nc1ncnc(N/N=C/c2ccc(F)cc2)c1[N+](=O)[O-]	0	0	0	0
Cc1c(C(=O)OC(C)C)[nH]c2c1C(=O)CC(c1ccccc1)C2 (stereo not given)	0	0	0	50.7
CCOc1cc(/C=N/NC(=O)c2ccccc2[N+](=O)[O-])ccc1O	0	0	0	0
Cn1nccc1C(=O)Nc1ccc(OC(=O)c2ccnn2C)cc1	0	0	0	34
COc1cccc(Cn2ccn(-c3cccc(Cl)c3)c(=O)c2=O)c1	0	0	0	52.7
COC(=O)c1ccc(NC(=O)c2ccc(OC)c([N+](=O)[O-])c2)cc1	3.7	0	0	0
COc1cccc2c1OC1(C)C(C(=O)Nc3ccc(C)cc3C)C2NC(=S)N1c1ccc(Cl)cc1 (stereo not given)	0	0	0	0
Cn1c(Nc2cc(C(=O)NCc3cccc(C(F)(F)F)c3)ccn2)nc2ccccc21	0	0	0	35
COc1ccc(NC(=O)N(CCCO)Cc2cc3cccc(C)c3[nH]c2=O)cc1	0	0	0	0
O=C(NCc1ccccc1)c1nnc(Cc2cccc(Cl)c2)o1	0	0	0	0
COc1ccc2sc(N(Cc3cccnc3)C(=O)c3cccc(C)c3)nc2c1	0	0	0	40.0
CC(=O)N(C1=C(N(C)C)C(=O)c2ccccc2C1=O)c1cc(C)cc(C)c1	0	0	0	85
COc1ccc(-n2nc(C(=O)NCC(=O)N3CCC(Cc4ccccc4)CC3)c3ccccc3c2=O)cc1	0	0	0	33
CCOc1ccc(-c2nc(CSCC(=O)N3CCC(C(N)=O)CC3)c(C)o2)cc1	0	0	0	0
COc1ccc(N2COc3ccc4c5c(c(=O)oc4c3C2)CCC5)cc1	0	0	0	0
CCOc1cc(-c2nc3cnccn3c2NCCOC)ccc1O	6.3	0	0	0
Cc1ccn2cc(-c3ccc(I)cc3)nc2c1	0	0	0	78.9
c1ccc(CN2CCC(Nc3nccc(NC4CC4)n3)CC2)cc1	0	0	0	0
COC(=O)c1ccc(Br)c(S(=O)(=O)N2CCCCC2)c1	1.9	0	0	0
CCCOc1ccc(N/C(N)=N/c2nc(C)cc(C)n2)cc1	0	0	0	35
COc1ccc(C(C)(C)C)cc1NC(=O)COC(=O)c1ccc([N+](=O)[O-])s1	0	0	0	0
Cc1ncn(-c2ccc(Nc3ncc4cccc(-c5nccs5)c4n3)cc2)n1	0	0	0	56
CC1=C(C(=O)Nc2ccc(C)cn2)C(c2cccs2)C2=C(CC(C)(C)CC2=O)N1 (stereo not given)	0	0	0	58
SMILES	FBW7 act	GPR151 activ	MITF inh	TEAD-YAP inh
O=C1N/C(=C/c2ccc(Oc3ccc([N+](=O)[O-])cn3)cc2)C(=O)N1c1ccccc1	0	0	0	0
O=[N+]([O-])c1cccc(N/N=C/c2ccc([N+](=O)[O-])s2)c1	0	0	0	38.6
CN(CCC#N)S(=O)(=O)CC12CCC(CC1=O)C2(C)C (stereo not given)	0	0	0	0
COc1ccc(OC)c(S(=O)(=O)NCc2cccnc2)c1	0	0	0	0
O=[N+]([O-])c1ccc(Nc2nccs2)c([N+](=O)[O-])c1	0	0	0	59
O=C(Cn1[nH]c(=O)c2ccccc2c1=O)NCc1cccnc1	0	0	0	0
CCCCC(=O)NC(c1ccccc1OC)c1cc([N+](=O)[O-])c2cccnc2c1O (stereo not given)	0	0	51	0
COC(=O)c1c(N)sc(C(=O)Nc2cccc(Cl)c2C)c1C	0	0	0	69
c1ccc2c(c1)Cc1cc3ccccc3nc1-2	0	0	0	47
COc1c(O)ccc(/C=N/NC(=O)COc2c(C)ccc(C)c2C)c1[N+](=O)[O-]	0	0	0	54
COc1cccc(/C=N/NC(=O)c2ccc(-c3ccccc3)cc2)c1O	0	0	0	83
COc1ccc(OC)c(NC(=O)c2cccc(NC(=O)c3ccccc3C(=O)O)c2)c1	0	0	0	0
Cc1cc(C)cc(OCC(=O)Nc2ccc(Cl)cc2)c1	0	0	0	0
Cc1cc(OCC(=O)O)c([N+](=O)[O-])cc1Cl	0	0	0	0
CCC(=O)NC(c1ccc(OC)cc1)c1cc([N+](=O)[O-])c2cccnc2c1O (stereo not given)	0	0	55	0
O=C1CSC(=O)N1CN1CCCCC1	0	0	0	0
O=C(N/N=C/c1ccc([N+](=O)[O-])cc1)C(=O)N/N=C/c1ccc([N+](=O)[O-])cc1	0	0	0	0
Cc1ccc(-n2c3c(cc(C(=O)Nc4cccc(F)c4)c2=O)C(=O)CCC3)cc1	0	0	0	0
O=C(Oc1ccc(-c2ccccc2)cc1)c1cccc2c1NC(C(=O)O)C1CC=CC21 (stereo not given)	0	0	51	0
COCCSc1nsc(NC(=O)Nc2cccc(C(C)=O)c2)n1	0	0	0	33
Cc1ccccc1C(=O)/C(C#N)=N/Nc1c(C)n(C)n(-c2ccccc2)c1=O	0	0	69.8	0
